Assay results reported in PubChem BioAssay (EPA / NIEHS).
Values joined by “and” are separate entries in the source; they are usually repeats but may differ in a detail not shown here. Identical values can stand only once. Some compounds were tested as several samples or in several runs, with calls that do not always agree. Active and inactive are the calls of the source. The calls were made as follows: active = hit-call score of the fitted dose curve at least 0.9, where 1 is the maximum; inactive = score below 0.9.

Experiments:
[1] = ATG_PBREM_CIS: Attagene CIS-FACTORIAL HepG2 Assay for human Phenobarbital-responsive Enhancer Module (PBREM) (AID 2282955); details: HepG2 PBREM cis-reporter, Attagene multiplexed transcription; actives raise or lower the signal
In short: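 After a 24 h incubation with test chemical, transfected HepG2 cells yield total RNA; reporter-specific RT-PCR products are fluorescently labelled, HpaI-digested and resolved by capillary electrophoresis against ROX size standards.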

[2] = biological target: Paired box protein Pax-6 (Homo sapiens) (UniProt P26367); assay: ATG_Pax6_CIS: Attagene CIS-FACTORIAL HepG2 Assay for human Paired Box 6 (PAX6) (AID 2282956); details: HepG2 CIS-FACTORIAL PAX6 reporter transcription, RNA readout; actives raise or lower the signal
In short: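 After twenty-four hours of chemical exposure, transfected HepG2 cells are harvested for RNA. Cis-promoter reporter transcripts are amplified, fluorescently labelled and sized by capillary electrophoresis, with gain and loss of signal scored against DMSO.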

[3] = ATG_PXRE_CIS: Attagene CIS-FACTORIAL HepG2 Assay for human Pregnane X Receptor Element (PXRE) (AID 2282957); details: HepG2 Attagene CIS-FACTORIAL PXRE reporter, mRNA; actives raise or lower the signal
In short: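 HepG2 cells transiently transfected with cis-regulated multiple reporter transcription units; endogenous factor activity measured as reporter mRNA 24 h after dosing. RT-PCR, fluorescent primer extension, HpaI digestion, capillary electrophoresis; bidirectional fit versus DMSO baseline.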

[4] = biological target: Transcription factor Sp1 (Homo sapiens) (UniProt P08047); assay: ATG_Sp1_CIS: Attagene CIS-FACTORIAL HepG2 Assay for human Specificity Protein 1 (Sp1) (AID 2282961); details: HepG2 Sp1 cis-reporter transcription, actives raise or lower the signal
In short: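 Sp1-driven reporter mRNA, read as capillary electrophoresis fluorescence after RT-PCR, in transiently transfected HepG2 cells dosed for 24 h; signal change in either direction relative to DMSO.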

[5] = ATG_SREBP_CIS: Attagene CIS-FACTORIAL HepG2 Assay for human Sterol Regulatory Element Binding (SREBP) (AID 2282962); details: HepG2 Attagene cis-factorial SREBP reporter, mRNA; actives raise or lower the signal
In short: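 Twenty-four hours after chemical dosing of transfected HepG2 cultures, reporter RNA was converted to cDNA, amplified, end-labelled with 6-FAM and resolved by capillary electrophoresis. Responses were fitted relative to DMSO.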

[6] = biological target: Signal transducer and activator of transcription 3 (Homo sapiens) (UniProt P40763); assay: ATG_STAT3_CIS: Attagene CIS-FACTORIAL HepG2 Assay for human Signal Transducer and Activator of Transcription 3 (STAT3) (AID 2282963); details: HepG2, Attagene cis-factorial STAT3 reporter transcription; actives raise or lower the signal
In short: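 HepG2 cells transiently transfected with cis-element-driven multiple reporter transcription units; after 24 h chemical exposure, reporter mRNA measured by RT-PCR, 6-FAM primer-extension labelling, HpaI digestion and capillary electrophoresis. Bidirectional fitting versus DMSO baseline.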

[7] = ATG_TA_CIS: Attagene CIS-FACTORIAL HepG2 Assay for human TA Basal Promoter (AID 2282964); details: HepG2 Attagene CIS-factorial TA basal promoter reporter; actives raise or lower the signal
In short: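 Read-out: fluorescent reporter-transcript fragments resolved by capillary electrophoresis after RT-PCR and HpaI digestion. Source: HepG2 cells carrying transiently transfected multi-reporter cis constructs, treated 24 h. Endpoint fitted bidirectionally relative to DMSO.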

[8] = ATG_PPRE_CIS: Attagene CIS-FACTORIAL HepG2 Assay for human Peroxisome Proliferator-activated Response Element (PPRE) (AID 2282958); details: HepG2 PPRE cis-element reporter, Attagene transcription factor profiling; actives raise or lower the signal
In short: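 Multiplexed reporter transcription units under cis-regulatory promoters were transfected into HepG2 cells to capture endogenous factor activity. A 24 h incubation preceded RNA isolation and fluorescent RT-PCR fragment analysis.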

[9] = ATG_RORE_CIS: Attagene CIS-FACTORIAL HepG2 Assay for human RAR-related Orphan Receptor Element (RORE) (AID 2282959); details: HepG2 Attagene cis-factorial RORE reporter, mRNA; actives raise or lower the signal
In short: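 Fluorescence intensity of reporter-specific cDNA fragments, separated by capillary electrophoresis, gives the signal. Source: HepG2 liver cells transiently transfected with cis-element reporters and exposed 24 h; DMSO-normalized bidirectional fit.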

[10] = ATG_Sox_CIS: Attagene CIS-FACTORIAL HepG2 Assay for human SRY-box transcription factor (SOX) (AID 2282960); details: HepG2 Attagene cis-factorial SOX reporter, mRNA; actives raise or lower the signal
In short: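 After 24 h of chemical treatment, transfected HepG2 reporter cells are lysed for total RNA. Transcript levels come from RT-PCR with labelled primer extension and capillary electrophoresis, analysed bidirectionally versus DMSO.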

Chain of Transcription factor Sp1 (Homo sapiens) (P08047 whole entry, looked up): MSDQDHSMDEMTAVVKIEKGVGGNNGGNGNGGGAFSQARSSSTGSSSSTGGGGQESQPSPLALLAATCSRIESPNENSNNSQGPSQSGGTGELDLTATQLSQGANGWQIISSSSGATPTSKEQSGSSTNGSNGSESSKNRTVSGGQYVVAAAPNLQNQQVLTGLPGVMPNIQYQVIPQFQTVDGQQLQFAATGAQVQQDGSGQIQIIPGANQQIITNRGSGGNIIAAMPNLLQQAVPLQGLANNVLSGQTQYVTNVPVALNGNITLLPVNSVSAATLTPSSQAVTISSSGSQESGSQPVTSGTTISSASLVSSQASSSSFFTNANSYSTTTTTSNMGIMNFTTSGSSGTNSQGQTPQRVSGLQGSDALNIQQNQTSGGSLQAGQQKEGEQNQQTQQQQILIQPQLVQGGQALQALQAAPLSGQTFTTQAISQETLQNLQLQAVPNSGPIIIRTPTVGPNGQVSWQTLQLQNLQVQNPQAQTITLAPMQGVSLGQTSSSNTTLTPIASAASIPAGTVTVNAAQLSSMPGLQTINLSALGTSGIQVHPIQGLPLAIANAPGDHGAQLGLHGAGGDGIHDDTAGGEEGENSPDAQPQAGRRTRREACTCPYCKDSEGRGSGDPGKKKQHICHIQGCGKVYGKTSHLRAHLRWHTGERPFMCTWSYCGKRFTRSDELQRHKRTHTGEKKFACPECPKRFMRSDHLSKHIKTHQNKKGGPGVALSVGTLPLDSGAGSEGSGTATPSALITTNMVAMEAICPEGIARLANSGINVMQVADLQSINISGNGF
Chain of Signal transducer and activator of transcription 3 (Homo sapiens) (P40763 whole entry, looked up): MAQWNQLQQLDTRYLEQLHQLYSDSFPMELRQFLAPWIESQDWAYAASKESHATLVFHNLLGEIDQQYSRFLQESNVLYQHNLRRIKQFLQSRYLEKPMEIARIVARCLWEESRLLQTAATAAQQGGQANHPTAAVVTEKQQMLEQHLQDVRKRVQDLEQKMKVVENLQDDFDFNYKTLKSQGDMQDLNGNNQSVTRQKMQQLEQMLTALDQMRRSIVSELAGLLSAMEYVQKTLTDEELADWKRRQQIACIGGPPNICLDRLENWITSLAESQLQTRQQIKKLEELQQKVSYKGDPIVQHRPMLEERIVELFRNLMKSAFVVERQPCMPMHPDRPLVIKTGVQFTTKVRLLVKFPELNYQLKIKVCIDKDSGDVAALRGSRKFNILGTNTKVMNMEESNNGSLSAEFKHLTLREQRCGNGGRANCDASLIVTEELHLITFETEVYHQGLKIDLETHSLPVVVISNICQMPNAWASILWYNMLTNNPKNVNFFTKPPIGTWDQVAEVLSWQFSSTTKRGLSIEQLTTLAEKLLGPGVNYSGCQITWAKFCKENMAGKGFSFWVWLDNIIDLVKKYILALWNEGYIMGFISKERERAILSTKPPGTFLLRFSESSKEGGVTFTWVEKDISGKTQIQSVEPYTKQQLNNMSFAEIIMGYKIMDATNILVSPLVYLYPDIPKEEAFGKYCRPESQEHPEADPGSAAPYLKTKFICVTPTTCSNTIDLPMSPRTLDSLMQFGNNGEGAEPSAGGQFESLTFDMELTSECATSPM
Chain of Paired box protein Pax-6 (Homo sapiens) (P26367 whole entry, looked up): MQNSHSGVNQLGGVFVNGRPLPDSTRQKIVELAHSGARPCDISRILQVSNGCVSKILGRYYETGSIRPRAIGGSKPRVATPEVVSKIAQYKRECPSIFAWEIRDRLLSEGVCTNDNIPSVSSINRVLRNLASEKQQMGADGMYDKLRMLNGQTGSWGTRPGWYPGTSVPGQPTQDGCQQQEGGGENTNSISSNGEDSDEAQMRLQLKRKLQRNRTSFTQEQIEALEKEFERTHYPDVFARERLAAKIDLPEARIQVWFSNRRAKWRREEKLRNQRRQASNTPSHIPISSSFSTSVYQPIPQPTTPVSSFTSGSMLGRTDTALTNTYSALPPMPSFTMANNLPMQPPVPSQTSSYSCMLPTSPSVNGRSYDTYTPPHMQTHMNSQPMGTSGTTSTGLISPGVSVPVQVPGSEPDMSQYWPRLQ

Structure (SMILES): CCCCCOC(C)=O
- outcome [1]: inactive
- outcome [2]: inactive
- outcome [3]: inactive
- outcome [4]: inactive
- outcome [5]: inactive
- outcome [6]: inactive
- outcome [7]: inactive

Structure (SMILES): O=S1(=O)CCCO1
- outcome [1]: inactive
- outcome [2]: inactive
- outcome [3]: inactive
- outcome [4]: inactive
- outcome [5]: inactive
- outcome [6]: inactive

Structure (SMILES): CCCCN1C(=O)[C@@H]([C@H](O)C2CCCCC2)NC(=O)C12CCN(Cc1ccc(Oc3ccc(C(=O)O)cc3)cc1)CC2
- outcome [1]: inactive
- outcome [2]: inactive
- AC50 [3]: 93.5 µM (active)
- outcome [4]: inactive
- outcome [5]: inactive
- outcome [6]: inactive
- AC50 [7]: 31.7 µM (active)

Structure (SMILES): COc1cc(C(C)C)c2c(c1)S(=O)(=O)N(COc1cc(=O)n3cccc(OCCN4CCCCC4)c3n1)C2=O
- outcome [1]: inactive
- AC50 [2]: 8.11 µM (active)
- AC50 [3]: 3.27 µM (active)
- AC50 [4]: 3.94 µM (active)
- AC50 [5]: 3.78 µM (active)
- outcome [6]: inactive

Structure (SMILES): CCN(CC)C(=S)SSC(=S)N(CC)CC
- AC50 [1]: 166 µM (active)
- AC50 [2]: 137 µM (active)
- outcome [8]: inactive
- outcome [9]: inactive
- AC50 [10]: 100 µM (active)
- AC50 [4]: 150 µM (active)
- AC50 [5]: 157 µM (active)
- outcome [6]: inactive
- outcome [7]: inactive

Structure (SMILES): CC(C)CC(C)O (centres undefined)
- outcome [1]: inactive
- outcome [2]: inactive
- outcome [8]: inactive
- outcome [9]: inactive
- outcome [10]: inactive
- outcome [4]: inactive
- outcome [5]: inactive
- outcome [6]: inactive
- outcome [7]: inactive

Structure (SMILES): c1ccc2c(c1)-c1cccc3c1c-2cc1ccccc13
- outcome [1]: inactive
- outcome [2]: inactive
- outcome [9]: inactive
- outcome [4]: inactive
- outcome [5]: inactive
- outcome [6]: inactive

Structure (SMILES): NCC(F)(F)C(F)(F)C(F)(F)C(F)(F)F
- outcome [1]: inactive
- outcome [2]: inactive
- outcome [9]: inactive
- outcome [4]: inactive
- outcome [5]: inactive
- outcome [6]: inactive

Structure (SMILES): O=C(O)c1cccc(C[C@@H]2COc3ccc(OCc4nc5cc(F)ccc5s4)cc3[C@@H]2O)c1
- outcome [1]: inactive
- AC50 [2]: 135 µM (active)
- outcome [9]: inactive
- outcome [4]: inactive
- outcome [5]: inactive
- outcome [6]: inactive
- outcome [7]: inactive

Structure (SMILES): S=P(N1CC1)(N1CC1)N1CC1
- outcome [1]: inactive
- outcome [2]: inactive
- outcome [8]: inactive
- outcome [9]: inactive
- outcome [4]: inactive
- AC50 [5]: 157 µM (active)
- outcome [5]: inactive
- outcome [6]: inactive

Structure (SMILES): O=C1CN(N=Cc2ccc([N+](=O)[O-])o2)C(=O)N1
- outcome [1]: inactive
- outcome [2]: inactive
- outcome [9]: inactive
- outcome [4]: inactive
- outcome [5]: inactive
- outcome [6]: inactive

Structure (SMILES): FC(F)C(F)(F)COCC1CO1 (centres undefined)
- outcome [1]: inactive
- outcome [2]: inactive
- outcome [8]: inactive
- outcome [9]: inactive
- outcome [10]: inactive
- outcome [4]: inactive
- outcome [5]: inactive
- outcome [6]: inactive

Structure (SMILES): C=CN1CCCC1=O
- outcome [1]: inactive
- outcome [2]: inactive
- outcome [9]: inactive
- outcome [10]: inactive
- outcome [4]: inactive
- outcome [5]: inactive
- outcome [6]: inactive
- outcome [7]: inactive

Structure (SMILES): Cc1nc(-c2ccccn2)ncc1C(=O)Nn1cc(C)c2cc(F)ccc21
- outcome [1]: inactive
- outcome [2]: inactive
- outcome [8]: inactive
- outcome [9]: inactive
- outcome [10]: inactive
- outcome [4]: inactive
- outcome [5]: inactive
- outcome [6]: inactive
- outcome [7]: inactive

Structure (SMILES): CC(C)C(=O)Nc1ccc([N+](=O)[O-])c(C(F)(F)F)c1
- outcome [1]: inactive
- outcome [2]: inactive
- outcome [9]: inactive
- outcome [10]: inactive
- outcome [4]: inactive
- outcome [5]: inactive
- outcome [6]: inactive
- outcome [7]: inactive

Structure (SMILES): O=C(O)c1ccc2c(c1)nc(C(=O)NC1CCN(C3CC3)CC1)n2Cc1cc(-c2ccc(Cl)s2)on1
- outcome [1]: inactive
- outcome [2]: inactive
- AC50 [8]: 0.149 µM (active)
- outcome [9]: inactive
- outcome [4]: inactive
- outcome [5]: inactive
- outcome [6]: inactive
- outcome [7]: inactive

Structure (SMILES): OCc1ccccc1
- outcome [1]: inactive
- outcome [2]: inactive
- outcome [10]: inactive
- outcome [4]: inactive
- outcome [5]: inactive
- outcome [6]: inactive

Structure (SMILES): OC(O)(C(F)C(O)(O)C(F)(F)F)C(F)(F)F
- outcome [1]: inactive
- outcome [2]: inactive
- AC50 [4]: 64.6 µM (active) and 96.6 µM (active)
- AC50 [5]: 66.4 µM (active) and 37.5 µM (active)
- outcome [6]: inactive
- outcome [7]: inactive

Structure (SMILES): c1ccc(C(O[C@@H]2CCCN(CCc3ccc4c(c3)OCO4)C2)c2ccccc2)cc1
- AC50 [2]: 44.3 µM (active)
- AC50 [3]: 0.514 µM (active)
- outcome [10]: inactive
- outcome [4]: inactive
- AC50 [5]: 10.7 µM (active)
- outcome [6]: inactive

Structure (SMILES): CCOC(N)=O
- outcome [2]: inactive
- outcome [3]: inactive
- outcome [10]: inactive
- outcome [4]: inactive
- outcome [5]: inactive
- outcome [6]: inactive

Structure (SMILES): Cc1ncc([C@@H](CCCCCCc2ccc3c(n2)NCCC3)CC(=O)O)cn1
- outcome [2]: inactive
- outcome [8]: inactive
- outcome [10]: inactive
- outcome [4]: inactive
- outcome [5]: inactive
- outcome [6]: inactive
- outcome [7]: inactive
